The list is not random: actives were taken first. Their share in the collection is about 1.9%.
L929 necroptosis: L929 zVAD cell death inhibition; L929 zVAD necroptosis rescue, ATP luminescence, 24 h; with zVAD 60 µM; viability rescue, % at 10 µM; hit rate 0.38% among 220,000;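 active = activation, scaled between plate controls, above about 75%, limit read from the data; inactive = activation under that limit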;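 note: 0% = zVAD with DMSO and 100% = DMSO alone without zVAD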
TNF necrop inh: blocks TNF-alpha induced death of Jurkat FADD-/- cells. Jurkat FADD-/- TNF necroptosis rescue, ATP luminescence, 24 h; 0 = TNF only, 100 = no-TNF cells. activation (protection from cell death), % at 10 µM. hit rate 0.068% among 220,000. AID 463075;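 active = activation, meaning protection from cell death, of at least 50% relative to plate controls; inactive = activation below 50%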;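 note: necroptosis triggered by 40 ng/mL TNF-alpha added together with compound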
Hsp70 activator: switches on Hsp70 transcription; HeLa Hsp70 promoter luciferase reporter, luminescence; scaled: vehicle 0, proteasome-inhibitor control 100%; activation, % at 10 µM; hit rate 0.04% among 200,000; AID 1203;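 active = activation above the mean across all tested compounds plus 3 SD, cutoff set per campaign, cut at about 5.5% in these data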;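 note: 100% = MG132 at 30 µM as the positive control and 0% = DMSO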
HSF1 activator: increases HSF-1 driven luciferase reporter signal. NIH3T3-HGL HSF-1 luciferase reporter, MG132, 8 h; 100% = twice DMSO control signal. activation, % at 9 µM. hit rate 1.7% among 300,000. AID 504408;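 active = mean replicate activation of at least 50% with a set share of replicates each reaching 50%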;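 note: 0% = median of the neutral control wells and 100% = twice that signal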
An asterisk follows results filed as active; · = no result given.

SMILES	L929 necroptosis	TNF necrop inh	Hsp70 activator	HSF1 activator
CCCOc1cccc(-c2cc(C(=O)N/N=C/c3ccccn3)c3ccccc3n2)c1	·	·	·	143*
O=C(CSc1nnnn1C1CCCCC1)NCCc1ccccc1	0	-5	0	18
c1ccc2oc(-c3csc(NCC4CCCO4)n3)cc2c1 (centres undefined)	1	0	0	52*
COc1cccc(NC(=S)Nc2cc(C)cc(C)n2)c1	0	1	·	56*
COc1ccc(OCC(=O)Nc2ccc3c(c2)nc(CCN2CCN(C)CC2)n3C)cc1	·	·	·	53*
Cc1c(Cl)ccc2c1NC(=O)[C@]21N[C@@H](CCC(N)=O)[C@H]2C(=O)N(c3ccc(F)cc3)C(=O)[C@H]21	0	1	0	-2
COc1ccc(/C=C/C(=O)c2ccccc2)cc1COc1ccc(F)cc1	0	-11	0	3
C(=N\Nc1nc2ccccc2[nH]1)/c1cccc2cccnc12	49	-19	·	-8
COc1cc(Cl)ccc1OCc1cc(C(=O)N2C[C@@H]3CCC[C@H]2C3)no1	·	·	·	56*
Cc1cccc(NC(=O)N(Cc2nc3ccccc3c(=O)[nH]2)C2CCCC2)c1	0	0	0	30
O=C(N/N=C/C=C\c1ccco1)c1ccccn1	-1	-2	·	62*
COc1ccc(C(CC(=O)Nc2nccs2)C(C)C)cc1 (centres undefined)	·	·	·	41
COc1ccc(Br)cc1C1CC(=O)C(C)C(c2cc(Br)ccc2OC)N1 (centres undefined)	·	·	·	2
Cc1ccc(N=C2C(=S)N(c3ccc(C)cc3)C(=N)N2/N=C/c2ccc(Cl)cc2)cc1	-1	-12	0	108*
CCN(CC(=O)NCc1ccc(Cl)cc1)C(=O)CN1C(=O)NC(CC)(c2ccccc2)C1=O (centres undefined)	·	·	·	4
COc1ccc2c(c1)C1OCCC1C(c1ccco1)N2 (centres undefined)	·	·	·	56*
CCCn1c(=N)n(CCOCCOCCn2c(=N)n(CCC)c3ccccc32)c2ccccc21	0	-1	0	·
CC(C)N(Cc1nc(-c2ccc(Cl)cc2)no1)C(=O)CN(C)S(=O)(=O)c1ccc(Cl)cc1	0	0	0	85*
CC1=CN2C(=N)/C(=C/c3ccc([N+](=O)[O-])o3)C(=O)N=C2S1	1	-10	0	75*
COc1cc(/C=C(\C#N)C(=O)NC2CCCCC2C)ccc1OS(=O)(=O)c1ccc(C)cc1 (centres undefined)	-1	-12	0	64*
O=S(=O)(Cc1nc2ccccc2s1)c1ccccc1	0	1	0	59*
Cc1ccc2oc(=O)c3cc(C(=O)NCCCN4C(C)CCCC4C)sc3c2c1 (centres undefined)	·	·	·	-3
C=CCC1NCCc2c(Br)cccc21 (centres undefined)	0	2	0	-12
COc1cc(C=O)ccc1OCc1cccc(Br)c1	0	0	0	63*
CC(C)c1nnc(-c2ccc(Cl)cc2)c(N(C)C)n1	0	75*	0	6
SMILES	L929 necroptosis	TNF necrop inh	Hsp70 activator	HSF1 activator
CCOC(=O)/C(=C/c1ccc(OC(=O)c2ccccc2)cc1)C(C)=O	1	-1	0	77*
CCc1c(C)sc(NC(=S)N2CC(C)OC(C)C2)c1C(=O)OC (centres undefined)	2	2	0	·
COc1cc(/C=C/C(=O)c2ccc3c(c2)OCCO3)cc(OC)c1OC	·	·	·	190*
Cc1cc([N+](=O)[O-])nn1Cc1ccccc1F	91*	95*	0	3
C=CCOC(=O)C1=C(C)Nc2nc3ccccc3n2C1c1ccncc1 (centres undefined)	2	2	0	62*
COc1ccc(-c2csc(-c3ccc(O)cc3)n2)cc1	0	-11	·	23
Cc1ccc(C(=O)/C=C/c2cn(CC(O)CN3CCOCC3)c3ccccc23)cc1 (centres undefined)	77*	4	0	·
COc1cc(/C=N/NC(=O)c2ccncc2)ccc1OC(C)=O	·	·	·	3
CCN(CCCNC(=O)CNC(=O)c1nn(-c2ccc(OC)cc2OC)c(=O)c2ccccc12)c1cccc(C)c1	·	·	·	61*
COc1ccc(-c2coc3cc(O)cc(O)c3c2=O)cc1	1	-1	0	38
Cc1ccc(OCC(=O)Nc2ccccc2C(N)=O)cc1	·	·	·	57*
CN1CCN(c2ccc(S(=O)(=O)N3CCCCC3)cc2NC(=O)c2ccc(F)cc2F)CC1	0	1	0	17
COC(=O)c1ccc(COn2nnc3ccccc32)cc1	0	7	0	59*
Cc1cc(OCCCCn2ccnc2)cc(C)c1Cl	0	0	0	·
Cc1cc(C(F)F)n2nc(C(=O)Nc3cccc(C(F)(F)F)c3)nc2n1	2	1	0	81*
COc1cc(/C=N/NC(=O)c2ccc(CSc3nncn3C)cc2)ccc1OCC(=O)N1CC(C)OC(C)C1 (centres undefined)	1	0	0	-4
CN(C)/N=C/C=C1\CCC/C(=C\c2ccc(F)c(F)c2)C1=O	1	-8	5	116*
Cc1ccsc1C(=O)Nc1ccc(C(=O)O)cc1	0	-1	0	·
O=C(NCCCN1CCOCC1)C(C(=O)NCCCN1CCOCC1)c1ncc(C(F)(F)F)cc1Cl	2	-1	0	4
O=C(NCCc1ccccc1)Nc1ccc2c(c1)OCO2	0	3	0	62*
O=[N+]([O-])c1ccc2c(c1)nc1n2CCN(C2CCCCC2)C1	1	1	1	53*
O=C1CSC(c2ccccc2[N+](=O)[O-])N1CCc1ccccc1 (centres undefined)	0	1	0	11
COc1cc(OC)cc(C(=O)NC(=S)NCc2ccco2)c1	0	-1	0	121*
C=CCOc1ccc(C(c2c(C(=O)O)[nH]c3ccccc23)c2c(C(=O)O)[nH]c3ccccc23)cc1	·	·	·	-8
CCCN(CCC)C(=S)NC1CC2C=CC1C2 (centres undefined)	0	2	·	52*
SMILES	L929 necroptosis	TNF necrop inh	Hsp70 activator	HSF1 activator
Cc1ccc(SCn2nnc3ccccc3c2=O)c(C)c1	0	0	0	66*
O=C(Nc1nc2ccccc2[nH]1)c1ccc(OC(F)F)cc1	·	·	·	68*
S=C(NCCC(c1ccccc1)c1ccccc1)Nc1ccc(Cl)cc1	0	-10	0	54*
COc1cccc(NC(=O)CN(C)C(=O)c2ccc(-c3ccccc3Cl)o2)c1	·	·	·	12
COc1ccc(N2C(=O)CC(Sc3nnnn3-c3ccc(F)cc3)C2=O)cc1 (centres undefined)	0	-14	0	70*
O=C1OCCC1Sc1nnc(-c2ccc(F)cc2)n1Cc1ccccc1 (centres undefined)	1	0	0	4
CCN1CCN(c2ncnc3sc(C)c(-c4ccccc4)c23)CC1	·	·	·	-15
CCc1cc2c(=O)c(-c3ccc4c(c3)OCCO4)coc2cc1OS(C)(=O)=O	1	3	0	56*

Assay outcomes (PubChem BioAssay)
